Experimental data reported in PubChem BioAssay.
Active and inactive are the calls of the source. No stated cut-off is given here; in the data, active means inhibition above about 25%; inactive means the rest.

Assay: repression of VP16-driven luciferase reporter – cell-based, luminescence, high throughput, counter-screen for SRC1 inhibitor project (AID 588824)
Conditions: cell-based VP16 transactivation luciferase luminescence; at 3.6 µM; hits give high values

Row | Structure (SMILES) | inhibition
1 | O=C(CSc1n[nH]c(-c2cccnc2)n1)Nc1ccc([N+](=O)[O-])cc1 | -8.24% (inactive)
2 | COc1ccc(C2c3cc(OC)c(OC)cc3CCN2S(C)(=O)=O)cc1OC (stereo not given) | 9.73% (inactive)
3 | CCC(C)c1ccc(S(=O)(=O)Nc2cccnc2)cc1 (stereo not given) | -4.32% (inactive)
4 | COc1cc(C(=O)NCCOc2cc(C)ccc2C(C)C)cc(OC)c1OC | 23.8% (inactive)
5 | COc1ccc(S(=O)(=O)Nc2ccc(F)c(Cl)c2)cc1OC | -10.6% (inactive)
6 | Cc1cnc(C(=O)Nc2cccc3cccnc23)cn1 | -21.9% (inactive)
7 | CCCCC(=O)Nc1cccn2ncnc12 | 14.8% (inactive)
8 | CC1CCCCN1c1ncnc2ccccc12 (stereo not given) | 17.9% (inactive)
9 | CCCCC(=O)NC(c1ccc(N(CC)CC)cc1)c1ccc2cccnc2c1O (stereo not given) | 63.8% (active)
10 | CCOC(=O)C(=O)NNc1ccc(F)cc1 | -4.08% (inactive)
11 | Cc1cccc(C)c1NC(=O)C1(C)CCC(=O)N1c1cc(C(C)(C)C)nn1C (stereo not given) | -5.42% (inactive)
12 | CCNC(=O)C1(C)CCN(C(=O)c2ccc(F)cc2Cl)C1 (stereo not given) | 3.22% (inactive)
13 | Cc1ccc(C2C3=C(CC(C)(C)CC3=O)OC3=C2C(=O)CC(C)(C)C3)cc1 | 3.31% (inactive)
14 | COc1ccc(-c2cc(=O)oc3c(C)c(O)c(CN(C)C)cc23)cc1 | 18.4% (inactive)
15 | N#Cc1c(-c2ccccc2)c(C#N)c2nc3ccccc3n2c1N | 17.8% (inactive)
16 | c1ccc(-c2cn(-c3ccccc3)c3ncnc(N4CCCCC4)c23)cc1 | 9.49% (inactive)
17 | C=CCSc1nnc(-c2cc(C(C)(C)C)nn2Cc2ccc(F)cc2)n1C | 4.7% (inactive)
18 | CCc1ccc(CN(C)C(=O)C2CCC(=O)N(CC3CCCCC3)C2)cc1 (stereo not given) | 2.92% (inactive)
19 | Cc1cc(C(=O)OCC(=O)N2CC(C)OC(C)C2)c(C)n1-c1ccccc1 (stereo not given) | -1.93% (inactive)
20 | Cc1cc2nc(C3CCCCC3)c(Cc3cccc(F)c3)n2c(C)c1Br | 11.8% (inactive)

Row | Structure (SMILES) | inhibition
21 | Cc1nn(Cc2cccc(F)c2)c(C)c1NC(=O)c1ccc(COc2ccccc2Cl)cc1 | 46.7% (active)
22 | COc1cccc(CNc2nc3cc(-c4ccsc4)sc3c(=O)n2C)c1OC | 25.6% (active)
23 | CN(C)C(=O)c1cccc(-c2cnc3cccnn23)c1 | 7.53% (inactive)
24 | O=C(COC(=O)COc1ccccc1)NCCc1ccccc1 | -1.43% (inactive)
25 | Cc1csc(NC(=O)c2cc(-c3ccccc3)nc3ccccc23)n1 | 1.79% (inactive)
26 | CCC(NC(=O)NC1CCCCC1)c1ccccc1 (stereo not given) | -3.88% (inactive)
27 | O=C(CCC(=O)Nc1ccc(Br)cc1)N/N=C/c1ccccc1O | 22.2% (inactive)
28 | CC1CC(C)CN(c2ncc3c(n2)CC(c2ccc(Cl)cc2)CC3=O)C1 (stereo not given) | 3.59% (inactive)
29 | COc1ccccc1CNC(=O)Cn1nnnc1CN(C)C(C)C | 9.79% (inactive)
30 | CCC(C)C(=O)Nc1nc(C)c(-c2csc(Nc3cc(Cl)ccc3OC)n2)s1 (stereo not given) | -1.24% (inactive)
31 | O=C(NCc1ccncc1)C1CCCN(S(=O)(=O)c2ccc(Br)cc2)C1 (stereo not given) | 14.6% (inactive)
32 | COc1ccc2c(c1)-c1c(ssc1=S)C(C)(C)N2C(=O)CSC1=NCCS1 | 12.4% (inactive)
33 | Cc1ccc(S(=O)(=O)NNC2=NS(=O)(=O)c3ccccc32)c(C)c1 | -7.56% (inactive)
34 | COc1cc(OC)cc(C(=O)NNC(=O)c2ccccn2)c1 | 2.65% (inactive)
35 | C=CCn1c(Oc2ccccc2F)nc2c1c(=O)n(C)c(=O)n2C | 23.6% (inactive)
36 | Cc1ccc(-c2nc(-c3ccccc3)no2)c(Cl)c1 | -16.6% (inactive)
37 | Cc1ccc(S(=O)(=O)N2[C@@H](c3cccc(Cl)c3)C(C(=O)OC(C)(C)C)=CC[C@H]2c2ccc(C(C)C)cc2)cc1 | 11.2% (inactive)
38 | COc1ccc(OCCN2CCN(C(=O)c3ccc(OC(F)F)c(OC)c3)CC2)cc1 | 2.73% (inactive)
39 | COc1ccc(C(O)(C(C)C)C(CN2CCOCC2)c2ccc(Cl)cc2)cc1 (stereo not given) | 13.8% (inactive)
40 | COc1cc(C(=O)NC(=S)NNC(=O)c2cnccn2)cc(OC)c1OC | -5.2% (inactive)
